Targets with a hit are over-represented here; the source holds about 7,900 in all. About 0.6% of all pairs of compound and target were hits. A number with no mark means an inactive call.
compound: CN(CCOC1=CC=C(C=C1)C[C@H]2C(=O)NC(=O)S2)C3=CC=CC=N3 (racemic) [rosiglitazone]; test: log2 fold change, soluble protein after heating vs DMSO (PISA); higher = thermal stabilisation; K562 cells, 10 uM, 30 min; active = over 0.2 and 3.5 SD of the protein, either way, in both replicates (recomputed)
How it was run: (§1)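 K562 cells at 2×10^6 cells/mL were treated with 10 μM compound for 30 min. Aliquots were heated for 3 min across 48°C-58°C, pooled, and extracted in PBS with 0.5% NP-40 at 4°C; soluble protein was the supernatant after 21,000xg for 90 min. Soluble protein was quantified by TMTpro 16plex LC-MS/MS with channel sums equalised, and reported as log2 fold change in thermal stability against DMSO controls, with values from duplicates.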

UniProt Q96IV0, sequence (Q96IV0 whole entry, looked up): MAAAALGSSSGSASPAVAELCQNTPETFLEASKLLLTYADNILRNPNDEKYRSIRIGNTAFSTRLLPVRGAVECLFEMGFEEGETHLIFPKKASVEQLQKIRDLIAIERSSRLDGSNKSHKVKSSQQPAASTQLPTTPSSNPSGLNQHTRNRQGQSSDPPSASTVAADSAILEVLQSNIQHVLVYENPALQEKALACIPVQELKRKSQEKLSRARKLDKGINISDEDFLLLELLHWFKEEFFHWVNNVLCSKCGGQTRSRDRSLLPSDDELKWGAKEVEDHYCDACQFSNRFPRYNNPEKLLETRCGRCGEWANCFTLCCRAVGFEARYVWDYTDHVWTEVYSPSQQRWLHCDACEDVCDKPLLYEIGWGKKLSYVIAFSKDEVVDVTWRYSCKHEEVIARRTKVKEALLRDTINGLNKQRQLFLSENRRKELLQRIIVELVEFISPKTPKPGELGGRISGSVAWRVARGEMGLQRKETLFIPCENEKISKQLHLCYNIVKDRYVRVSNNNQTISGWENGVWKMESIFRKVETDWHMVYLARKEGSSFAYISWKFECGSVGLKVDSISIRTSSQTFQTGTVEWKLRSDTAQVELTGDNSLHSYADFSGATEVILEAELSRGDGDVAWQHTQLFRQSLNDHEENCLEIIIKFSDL
UniProt P49914, sequence (P49914 whole entry, looked up): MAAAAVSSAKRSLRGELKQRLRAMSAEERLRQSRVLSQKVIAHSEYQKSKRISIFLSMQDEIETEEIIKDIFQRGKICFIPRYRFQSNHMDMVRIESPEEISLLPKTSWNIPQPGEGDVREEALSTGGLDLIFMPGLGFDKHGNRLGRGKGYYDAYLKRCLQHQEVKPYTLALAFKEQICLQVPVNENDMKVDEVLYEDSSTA
UniProt Q8NI08, sequence (Q8NI08 whole entry, looked up): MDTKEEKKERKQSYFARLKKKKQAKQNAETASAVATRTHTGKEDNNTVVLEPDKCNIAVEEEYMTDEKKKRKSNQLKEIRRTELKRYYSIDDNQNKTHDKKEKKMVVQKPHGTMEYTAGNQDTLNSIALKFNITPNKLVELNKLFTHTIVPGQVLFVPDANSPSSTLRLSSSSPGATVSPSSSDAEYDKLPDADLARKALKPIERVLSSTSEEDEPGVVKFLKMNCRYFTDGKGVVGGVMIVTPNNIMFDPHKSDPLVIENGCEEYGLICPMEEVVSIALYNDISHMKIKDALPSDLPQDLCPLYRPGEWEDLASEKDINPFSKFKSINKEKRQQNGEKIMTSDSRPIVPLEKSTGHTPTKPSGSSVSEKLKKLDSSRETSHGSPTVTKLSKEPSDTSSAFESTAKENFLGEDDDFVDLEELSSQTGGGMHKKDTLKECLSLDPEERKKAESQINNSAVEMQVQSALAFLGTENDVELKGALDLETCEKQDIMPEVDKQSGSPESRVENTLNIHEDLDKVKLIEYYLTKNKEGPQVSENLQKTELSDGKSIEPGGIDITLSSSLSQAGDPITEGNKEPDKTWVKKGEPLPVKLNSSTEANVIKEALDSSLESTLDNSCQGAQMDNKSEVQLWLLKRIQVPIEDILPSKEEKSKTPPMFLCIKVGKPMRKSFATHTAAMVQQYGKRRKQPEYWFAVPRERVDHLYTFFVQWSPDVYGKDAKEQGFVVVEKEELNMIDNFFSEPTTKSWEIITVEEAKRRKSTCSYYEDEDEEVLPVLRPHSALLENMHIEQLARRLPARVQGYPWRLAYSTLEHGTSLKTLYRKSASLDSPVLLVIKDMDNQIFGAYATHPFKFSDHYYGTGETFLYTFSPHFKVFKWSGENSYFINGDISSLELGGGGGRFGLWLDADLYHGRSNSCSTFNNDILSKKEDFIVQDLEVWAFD
UniProt O43809, sequence (O43809 whole entry, looked up): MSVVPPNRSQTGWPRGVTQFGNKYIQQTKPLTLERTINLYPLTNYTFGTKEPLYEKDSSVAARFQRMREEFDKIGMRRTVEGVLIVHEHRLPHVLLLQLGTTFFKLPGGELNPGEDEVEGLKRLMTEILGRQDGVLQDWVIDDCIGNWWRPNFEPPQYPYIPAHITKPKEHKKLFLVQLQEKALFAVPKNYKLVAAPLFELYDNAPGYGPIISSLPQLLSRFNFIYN
UniProt P35749, sequence (P35749 whole entry, looked up): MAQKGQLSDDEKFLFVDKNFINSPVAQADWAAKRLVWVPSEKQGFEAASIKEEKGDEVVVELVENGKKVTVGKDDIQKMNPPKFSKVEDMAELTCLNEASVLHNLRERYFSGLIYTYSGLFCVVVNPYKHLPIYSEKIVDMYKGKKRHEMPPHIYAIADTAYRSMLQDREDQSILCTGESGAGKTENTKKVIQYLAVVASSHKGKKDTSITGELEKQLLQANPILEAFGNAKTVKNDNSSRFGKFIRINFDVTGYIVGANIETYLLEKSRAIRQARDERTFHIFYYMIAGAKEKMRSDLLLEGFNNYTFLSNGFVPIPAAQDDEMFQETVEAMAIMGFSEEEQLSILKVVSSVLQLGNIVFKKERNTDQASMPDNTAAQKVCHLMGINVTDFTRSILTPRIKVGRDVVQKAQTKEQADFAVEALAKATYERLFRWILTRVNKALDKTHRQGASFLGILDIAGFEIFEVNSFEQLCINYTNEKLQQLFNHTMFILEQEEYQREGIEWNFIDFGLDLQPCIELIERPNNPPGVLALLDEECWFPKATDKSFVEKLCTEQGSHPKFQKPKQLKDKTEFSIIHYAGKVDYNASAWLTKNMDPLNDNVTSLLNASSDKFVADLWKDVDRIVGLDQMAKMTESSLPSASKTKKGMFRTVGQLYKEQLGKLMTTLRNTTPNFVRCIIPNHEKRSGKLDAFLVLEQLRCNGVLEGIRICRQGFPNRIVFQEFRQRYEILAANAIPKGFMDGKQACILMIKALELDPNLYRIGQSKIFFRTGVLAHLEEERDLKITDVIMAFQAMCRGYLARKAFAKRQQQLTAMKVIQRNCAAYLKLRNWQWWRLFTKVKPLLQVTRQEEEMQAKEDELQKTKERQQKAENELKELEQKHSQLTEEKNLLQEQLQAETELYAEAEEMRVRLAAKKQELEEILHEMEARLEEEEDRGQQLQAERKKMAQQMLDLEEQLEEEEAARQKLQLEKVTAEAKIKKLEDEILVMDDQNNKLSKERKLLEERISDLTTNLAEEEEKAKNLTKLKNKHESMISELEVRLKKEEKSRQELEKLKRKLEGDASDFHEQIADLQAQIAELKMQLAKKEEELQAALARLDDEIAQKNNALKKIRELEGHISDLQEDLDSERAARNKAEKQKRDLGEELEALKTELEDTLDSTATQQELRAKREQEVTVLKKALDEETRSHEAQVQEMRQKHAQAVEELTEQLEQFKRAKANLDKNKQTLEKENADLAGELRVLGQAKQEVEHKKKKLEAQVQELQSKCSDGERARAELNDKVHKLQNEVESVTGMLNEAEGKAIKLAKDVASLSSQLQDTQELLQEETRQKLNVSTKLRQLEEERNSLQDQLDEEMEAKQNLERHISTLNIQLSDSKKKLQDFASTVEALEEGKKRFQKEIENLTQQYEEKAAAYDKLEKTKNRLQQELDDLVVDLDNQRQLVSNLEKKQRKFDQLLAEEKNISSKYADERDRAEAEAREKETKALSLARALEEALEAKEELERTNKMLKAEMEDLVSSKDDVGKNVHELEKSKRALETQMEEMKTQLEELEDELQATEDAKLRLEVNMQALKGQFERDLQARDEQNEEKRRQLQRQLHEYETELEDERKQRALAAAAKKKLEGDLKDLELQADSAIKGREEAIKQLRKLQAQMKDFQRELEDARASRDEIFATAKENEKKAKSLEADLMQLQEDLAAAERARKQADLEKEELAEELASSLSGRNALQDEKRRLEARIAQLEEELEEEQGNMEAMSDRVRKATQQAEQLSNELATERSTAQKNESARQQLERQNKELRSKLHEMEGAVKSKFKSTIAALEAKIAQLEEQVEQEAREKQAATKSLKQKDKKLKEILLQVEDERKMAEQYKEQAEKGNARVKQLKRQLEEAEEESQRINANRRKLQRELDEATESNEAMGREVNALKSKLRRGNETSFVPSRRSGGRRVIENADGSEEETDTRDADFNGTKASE
UniProt Q96DE0, sequence (Q96DE0 whole entry, looked up): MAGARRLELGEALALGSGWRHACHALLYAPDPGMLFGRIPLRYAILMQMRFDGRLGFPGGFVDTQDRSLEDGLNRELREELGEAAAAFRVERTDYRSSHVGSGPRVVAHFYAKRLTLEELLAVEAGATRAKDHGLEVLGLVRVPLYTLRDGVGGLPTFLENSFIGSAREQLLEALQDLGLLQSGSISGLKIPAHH
UniProt Q9BWT6, sequence (Q9BWT6 whole entry, looked up): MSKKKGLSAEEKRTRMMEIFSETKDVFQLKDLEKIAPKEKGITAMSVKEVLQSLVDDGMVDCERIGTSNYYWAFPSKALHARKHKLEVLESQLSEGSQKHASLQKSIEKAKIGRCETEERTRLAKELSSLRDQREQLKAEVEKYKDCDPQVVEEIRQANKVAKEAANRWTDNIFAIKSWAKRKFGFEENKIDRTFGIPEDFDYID
UniProt Q96I59, sequence (Q96I59 whole entry, looked up): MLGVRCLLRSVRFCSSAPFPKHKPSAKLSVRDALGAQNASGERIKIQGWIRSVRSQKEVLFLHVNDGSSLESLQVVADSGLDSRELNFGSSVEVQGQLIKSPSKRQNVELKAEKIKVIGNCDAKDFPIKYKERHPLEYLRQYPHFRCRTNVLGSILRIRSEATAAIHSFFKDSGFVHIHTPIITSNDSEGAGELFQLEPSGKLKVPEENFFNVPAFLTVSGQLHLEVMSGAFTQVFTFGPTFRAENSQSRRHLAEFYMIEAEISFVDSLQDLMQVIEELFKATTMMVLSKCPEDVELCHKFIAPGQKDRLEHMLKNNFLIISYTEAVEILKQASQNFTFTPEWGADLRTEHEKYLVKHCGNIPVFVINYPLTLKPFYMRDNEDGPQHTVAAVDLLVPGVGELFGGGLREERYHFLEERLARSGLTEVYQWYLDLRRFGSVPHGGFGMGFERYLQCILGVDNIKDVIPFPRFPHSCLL
UniProt Q9UI09, sequence (Q9UI09 whole entry, looked up): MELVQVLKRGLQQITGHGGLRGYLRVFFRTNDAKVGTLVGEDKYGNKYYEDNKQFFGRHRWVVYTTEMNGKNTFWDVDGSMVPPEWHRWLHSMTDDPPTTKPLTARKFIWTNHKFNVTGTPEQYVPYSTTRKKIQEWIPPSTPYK

| Target | log2 fold change |
| --- | --- |
| NARS2 (UniProt Q96I59) | 0.026 |
| NMT2 (UniProt O60551) | -0.056 |
| MTHFS (UniProt P49914) | 0.046 |
| NUCKS1 (UniProt Q9H1E3) | 0.001 |
| MYH11 isoform 2 (UniProt P35749) | 0.015 |
| NUP160 (UniProt Q12769) | 0.03 |
| NDUFA12 (UniProt Q9UI09) | 0.082 |
| NUDT21 (UniProt O43809) | -0.028 |
| NCOA7 (UniProt Q8NI08) | 0.099 |
| MON2 isoform 5 (UniProt Q7Z3U7) | 0.062 |
| NMRAL1 (UniProt Q9HBL8) | 0.011 |
| NMNAT1 (UniProt Q9HAN9) | -0.126 |
| MND1 (UniProt Q9BWT6) | -0.008 |
| NUDT16 (UniProt Q96DE0) | -0.048 |
| NGLY1 (UniProt Q96IV0) | 0.01 |

compound: CN1C2=C(C3=C1C(=O)N(N=C3)CC4=CC(=CC=C4)N)SC(=C2)S(=O)C; test: as above
How it was run: as §1

| Target | log2 fold change |
| --- | --- |
| NOB1 (UniProt Q9ULX3) | 0.04 |
| MRPS25 (UniProt P82663) | 0.074 |
| NACC1 (UniProt Q96RE7) | 0 |
| NEMP1 (UniProt O14524) | 0.01 |
| MTHFD1 (UniProt P11586) | -0.057 |
| OXSM (UniProt Q9NWU1) | -0.025 |
| MT-ATP6 (UniProt P00846) | -0.239 |
| OTUD4 (UniProt Q01804) | 0.041 |
| MRPL50 (UniProt Q8N5N7) | -0.043 |
| NFATC2 (UniProt Q13469) | 0.039 |
| NUP205 (UniProt Q92621) | -0.041 |
| MRPS24 (UniProt Q96EL2) | -0.004 |
| MINK1 (UniProt Q8N4C8) | -0.004 |
| NUP85 (UniProt Q9BW27) | -0.038 |
| NOP56 (UniProt O00567) | 0.299 |
| P4HA2 (UniProt O15460) | 0.112 |
| NCAPH (UniProt Q15003) | -0.021 |
| MRPS15 (UniProt P82914) | 0.049 |
| NA, A0A096LPI6 | -0.03 |
| NQO1 (UniProt P15559) | 0.356 (active) |

| Target | log2 fold change |
| --- | --- |
| NIBAN1 (UniProt Q9BZQ8) | 0.04 |
| MPHOSPH10 (UniProt O00566) | 0.314 |
| NCAPD2 (UniProt Q15021) | 0.044 |
| NFATC2IP (UniProt Q8NCF5) | -0.008 |
| NARS2 (UniProt Q96I59) | -0.034 |
| NMT2 (UniProt O60551) | 0.002 |
| MTHFS (UniProt P49914) | -0.022 |
| NUCKS1 (UniProt Q9H1E3) | -0.043 |
| MYH11 isoform 2 (UniProt P35749) | -0.077 |
| NUP160 (UniProt Q12769) | -0.033 |
| NDUFA12 (UniProt Q9UI09) | -0.054 |
| NUDT21 (UniProt O43809) | -0.013 |
| NCOA7 (UniProt Q8NI08) | -0.009 |
| MON2 isoform 5 (UniProt Q7Z3U7) | -0.064 |
| NMRAL1 (UniProt Q9HBL8) | 0.059 |
| NMNAT1 (UniProt Q9HAN9) | 0.228 |
| MND1 (UniProt Q9BWT6) | 0.04 |
| NUDT16 (UniProt Q96DE0) | -0.069 |
| NGLY1 (UniProt Q96IV0) | 0.044 |

From the supplement of paper PMC10849652
